# Data as given in the supplement of paper PMC8773631.
# Where a name gives a salt, the structure may show the parent alone. ± gives the uncertainty stated by the source.
# Tested on: NCC-MFS5-C1
# Test: cell viability relative to DMSO control; higher = less growth inhibition
# Conditions: 10 µM; treatment time: 3 days
# Method: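 NCC-MFS5-C1 myxofibrosarcoma cells (1x10^4 per well, 384-well) were treated on day 2 with 10 µM of each drug. On day 5, viability was read by CCK-8 absorbance at 450 nm and normalised to the DMSO control (%), n = 2.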
row,SMILES,cell viability [%]
1,CC[C@@]1(O)C(=O)OCc2c1cc1n(c2=O)Cc2cc3ccccc3nc2-1 [Camptothecin],52.5 ± 6.1
2,Cn1c(CCCC(=O)O)nc2cc(N(CCCl)CCCl)ccc21 [Bendamustine HCl],66.3 ± 8.2
3,N.N.[Cl][Pt][Cl] [Cisplatin],79.1 ± 4.2
4,O=C(O)CCCc1ccc(N(CCCl)CCCl)cc1 [Chloroambucil],99.4 ± 29
5,C/C=C(\C)C(=O)N[C@@H](c1ccccc1)[C@@H](O)C(=O)O[C@H]1C[C@@]2(O)[C@@H](OC(=O)c3ccccc3)[C@@H]3[C@]4(OC(C)=O)CO[C@@H]4C[C@H](O)[C@@]3(C)C(=O)[C@H](OC(C)=O)C(=C1C)C2(C)C [Cephalomannine],50.2 ± 8.7
6,C=C1C[C@@H]2[C@H](CC[C@]3(C)C(=O)CC[C@@H]23)[C@@]2(C)C=CC(=O)C=C12 [Exemestane],100 ± 4.3
7,O=P1(NCCCl)OCCCN1CCCl (configuration not stated) [Ifosfamide],79.9 ± 6.8
8,O=P1(N(CCCl)CCCl)NCCCO1 (configuration not stated) [Cyclophosphamide Monohydrate],85.6 ± 2.8
9,CC(=O)OC12COC1CC(O)C1(C)C(=O)C(O)C3=C(C)C(O)CC(O)(C(OC(=O)c4ccccc4)C21)C3(C)C (configuration not stated) [10-Deacetylbaccatin-III],86.6 ± 0.96
10,Cc1c(N)nc(C(CC(N)=O)NCC(N)C(N)=O)nc1C(=O)NC(C(=O)NC(C)C(O)C(C)C(=O)NC(C(=O)NCCc1nc(-c2nc(C(=O)NCCC[S+](C)C)cs2)cs1)C(C)O)C(O[C@@H]1O[C@@H](CO)[C@@H](O)[C@H](O)[C@@H]1O[C@H]1O[C@H](CO)[C@@H](O)[C@H](OC(N)=O)[C@@H]1O)c1cnc[nH]1 (some centres not stated) [Bleomycin Sulfate],78.3 ± 12
11,C=CCN1CC[C@]23c4c5ccc(O)c4O[C@H]2C(=O)CC[C@@]3(O)[C@H]1C5 [Naloxone HCl],72.1 ± 2.9
12,NCCCNCCSP(=O)(O)O [Amifostine],103 ± 3
